For experiment [1], the target named is T1, Serine/threonine-protein kinase 17A (Homo sapiens) (UniProt Q9UEE5).
T1 sequence (whole entry): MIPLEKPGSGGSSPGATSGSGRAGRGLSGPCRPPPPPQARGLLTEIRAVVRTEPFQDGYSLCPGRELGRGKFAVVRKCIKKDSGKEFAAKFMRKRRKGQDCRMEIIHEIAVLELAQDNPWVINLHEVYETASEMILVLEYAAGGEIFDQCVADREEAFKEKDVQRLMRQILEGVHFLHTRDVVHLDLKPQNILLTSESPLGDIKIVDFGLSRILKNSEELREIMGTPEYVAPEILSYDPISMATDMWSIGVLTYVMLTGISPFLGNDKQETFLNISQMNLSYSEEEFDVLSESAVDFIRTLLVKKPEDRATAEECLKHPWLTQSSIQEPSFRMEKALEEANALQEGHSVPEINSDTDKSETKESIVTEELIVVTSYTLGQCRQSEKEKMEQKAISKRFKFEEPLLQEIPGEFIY
Conditions: at 10 µM.

Experiment [2] has as its target Epidermal growth factor receptor (Homo sapiens) (UniProt P00533). Conditions: at 1 µM.
For experiment [3] the target is unchanged. Conditions: at 10 µM.
The target of experiment [4] is T2, Ephrin type-A receptor 1 (Homo sapiens) (UniProt P21709).
T2 sequence (whole entry): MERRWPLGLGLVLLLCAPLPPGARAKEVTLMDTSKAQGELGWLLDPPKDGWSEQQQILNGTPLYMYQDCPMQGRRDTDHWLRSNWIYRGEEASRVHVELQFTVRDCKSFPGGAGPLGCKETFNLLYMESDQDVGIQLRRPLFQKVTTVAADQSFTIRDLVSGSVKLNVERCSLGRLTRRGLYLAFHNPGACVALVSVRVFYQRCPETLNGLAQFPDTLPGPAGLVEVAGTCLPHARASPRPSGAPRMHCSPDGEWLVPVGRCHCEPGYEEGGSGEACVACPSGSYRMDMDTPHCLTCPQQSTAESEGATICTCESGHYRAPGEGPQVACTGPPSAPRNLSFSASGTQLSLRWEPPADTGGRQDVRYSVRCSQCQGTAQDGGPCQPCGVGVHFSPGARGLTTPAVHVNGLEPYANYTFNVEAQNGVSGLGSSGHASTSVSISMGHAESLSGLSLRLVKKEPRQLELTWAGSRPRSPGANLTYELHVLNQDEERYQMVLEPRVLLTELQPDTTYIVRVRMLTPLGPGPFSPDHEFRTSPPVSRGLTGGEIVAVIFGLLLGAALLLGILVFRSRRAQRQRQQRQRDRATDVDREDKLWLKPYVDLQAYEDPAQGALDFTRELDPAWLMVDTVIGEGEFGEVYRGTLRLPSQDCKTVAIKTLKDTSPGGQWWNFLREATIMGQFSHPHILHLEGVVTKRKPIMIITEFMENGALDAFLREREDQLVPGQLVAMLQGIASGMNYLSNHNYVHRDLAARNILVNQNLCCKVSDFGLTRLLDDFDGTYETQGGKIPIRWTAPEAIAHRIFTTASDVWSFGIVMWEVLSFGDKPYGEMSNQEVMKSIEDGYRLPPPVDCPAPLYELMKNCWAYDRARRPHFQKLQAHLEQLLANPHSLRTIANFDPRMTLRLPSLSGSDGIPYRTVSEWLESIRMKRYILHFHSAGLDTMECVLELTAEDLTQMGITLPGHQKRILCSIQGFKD
The note with it: at 1 µM.

Experiment [5] has as its target T2, Ephrin type-A receptor 1 (Homo sapiens). Conditions: at 10 µM.
Experiment [6] concerns the target Ephrin type-A receptor 2 (Homo sapiens) (UniProt P29317). Conditions: at 1 µM.
Experiment [7] shares this target. Conditions: at 10 µM.
Experiment [8] addresses T3, Dual specificity tyrosine-phosphorylation-regulated kinase 2 (Homo sapiens) (UniProt Q92630).
T3 sequence (whole entry): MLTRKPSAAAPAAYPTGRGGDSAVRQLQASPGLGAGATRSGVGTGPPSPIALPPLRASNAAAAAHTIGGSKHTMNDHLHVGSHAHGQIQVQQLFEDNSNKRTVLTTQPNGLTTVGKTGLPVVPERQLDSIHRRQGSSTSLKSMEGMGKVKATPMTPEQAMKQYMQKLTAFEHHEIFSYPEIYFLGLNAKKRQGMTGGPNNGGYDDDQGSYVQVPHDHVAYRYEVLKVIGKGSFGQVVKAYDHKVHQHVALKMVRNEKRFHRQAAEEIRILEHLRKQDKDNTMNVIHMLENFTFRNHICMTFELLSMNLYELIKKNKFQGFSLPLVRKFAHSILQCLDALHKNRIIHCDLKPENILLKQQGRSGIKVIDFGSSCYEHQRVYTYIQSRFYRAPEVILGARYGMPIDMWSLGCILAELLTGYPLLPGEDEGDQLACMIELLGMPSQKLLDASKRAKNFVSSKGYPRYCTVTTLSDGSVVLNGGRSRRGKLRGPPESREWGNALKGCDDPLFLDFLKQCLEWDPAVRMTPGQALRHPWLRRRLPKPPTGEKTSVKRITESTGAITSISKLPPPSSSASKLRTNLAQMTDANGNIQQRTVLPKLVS
The note with it: at 10 µM.

The target in experiment [9] is T4, Ephrin type-A receptor 3 (Homo sapiens) (UniProt P29320).
T4 sequence (whole entry): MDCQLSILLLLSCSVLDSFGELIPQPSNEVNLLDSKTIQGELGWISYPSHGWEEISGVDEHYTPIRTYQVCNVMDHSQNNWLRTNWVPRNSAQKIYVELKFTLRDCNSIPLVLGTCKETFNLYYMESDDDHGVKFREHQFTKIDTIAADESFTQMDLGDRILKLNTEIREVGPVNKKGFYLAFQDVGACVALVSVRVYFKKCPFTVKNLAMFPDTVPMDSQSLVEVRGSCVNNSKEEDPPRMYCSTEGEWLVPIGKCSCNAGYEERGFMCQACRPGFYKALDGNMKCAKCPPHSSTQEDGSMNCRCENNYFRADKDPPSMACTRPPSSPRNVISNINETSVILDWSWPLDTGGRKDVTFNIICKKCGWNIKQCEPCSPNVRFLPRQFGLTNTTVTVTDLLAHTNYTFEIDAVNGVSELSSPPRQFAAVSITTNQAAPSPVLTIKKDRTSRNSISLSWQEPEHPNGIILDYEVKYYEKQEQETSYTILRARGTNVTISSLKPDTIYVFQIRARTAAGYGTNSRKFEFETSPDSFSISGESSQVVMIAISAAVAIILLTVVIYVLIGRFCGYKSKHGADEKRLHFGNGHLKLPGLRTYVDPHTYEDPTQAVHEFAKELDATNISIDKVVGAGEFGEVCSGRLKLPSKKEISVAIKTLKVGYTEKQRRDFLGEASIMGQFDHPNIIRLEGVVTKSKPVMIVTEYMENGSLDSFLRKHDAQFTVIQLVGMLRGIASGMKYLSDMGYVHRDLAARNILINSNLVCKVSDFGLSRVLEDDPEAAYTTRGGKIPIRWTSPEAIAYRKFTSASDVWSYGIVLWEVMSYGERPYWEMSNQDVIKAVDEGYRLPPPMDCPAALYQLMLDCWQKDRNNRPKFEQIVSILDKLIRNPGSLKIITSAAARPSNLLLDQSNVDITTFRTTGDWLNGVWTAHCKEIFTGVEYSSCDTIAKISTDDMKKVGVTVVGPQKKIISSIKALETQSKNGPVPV
Conditions: at 1 µM.

For experiment [10], the target named is T3, Dual specificity tyrosine-phosphorylation-regulated kinase 2 (Homo sapiens). The note with it: at 1 µM.

Chain of Epidermal growth factor receptor (Homo sapiens) (P00533 whole entry): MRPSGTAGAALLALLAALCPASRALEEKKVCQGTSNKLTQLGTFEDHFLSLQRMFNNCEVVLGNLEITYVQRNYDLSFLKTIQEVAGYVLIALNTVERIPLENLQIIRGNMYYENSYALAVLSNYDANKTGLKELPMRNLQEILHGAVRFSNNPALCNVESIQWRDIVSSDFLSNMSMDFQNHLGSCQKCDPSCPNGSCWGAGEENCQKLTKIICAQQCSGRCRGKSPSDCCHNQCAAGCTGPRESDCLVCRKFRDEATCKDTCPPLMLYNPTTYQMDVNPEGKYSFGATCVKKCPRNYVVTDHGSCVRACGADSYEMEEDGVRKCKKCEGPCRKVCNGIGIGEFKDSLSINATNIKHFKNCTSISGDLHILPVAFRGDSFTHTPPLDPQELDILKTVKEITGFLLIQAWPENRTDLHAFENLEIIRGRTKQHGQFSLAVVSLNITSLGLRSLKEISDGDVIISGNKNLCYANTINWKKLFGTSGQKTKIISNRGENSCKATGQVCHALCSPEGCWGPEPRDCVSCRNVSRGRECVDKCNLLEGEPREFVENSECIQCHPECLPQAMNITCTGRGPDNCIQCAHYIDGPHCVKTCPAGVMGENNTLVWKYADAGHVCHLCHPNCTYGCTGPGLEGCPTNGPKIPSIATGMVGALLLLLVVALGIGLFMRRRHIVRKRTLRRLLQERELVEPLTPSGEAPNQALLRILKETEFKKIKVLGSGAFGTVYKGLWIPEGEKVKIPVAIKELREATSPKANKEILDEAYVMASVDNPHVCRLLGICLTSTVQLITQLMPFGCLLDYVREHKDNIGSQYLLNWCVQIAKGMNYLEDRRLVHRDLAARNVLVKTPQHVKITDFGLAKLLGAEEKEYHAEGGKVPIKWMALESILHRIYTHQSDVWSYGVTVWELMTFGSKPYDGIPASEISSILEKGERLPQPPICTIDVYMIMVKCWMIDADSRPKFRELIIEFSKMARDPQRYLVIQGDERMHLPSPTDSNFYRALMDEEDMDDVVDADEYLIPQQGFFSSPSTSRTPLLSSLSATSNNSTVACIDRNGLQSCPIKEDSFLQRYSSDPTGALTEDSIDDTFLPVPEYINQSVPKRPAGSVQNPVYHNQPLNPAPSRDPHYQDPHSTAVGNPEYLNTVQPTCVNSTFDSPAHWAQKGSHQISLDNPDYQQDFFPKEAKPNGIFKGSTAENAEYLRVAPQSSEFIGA
Chain of Ephrin type-A receptor 2 (Homo sapiens) (P29317 whole entry): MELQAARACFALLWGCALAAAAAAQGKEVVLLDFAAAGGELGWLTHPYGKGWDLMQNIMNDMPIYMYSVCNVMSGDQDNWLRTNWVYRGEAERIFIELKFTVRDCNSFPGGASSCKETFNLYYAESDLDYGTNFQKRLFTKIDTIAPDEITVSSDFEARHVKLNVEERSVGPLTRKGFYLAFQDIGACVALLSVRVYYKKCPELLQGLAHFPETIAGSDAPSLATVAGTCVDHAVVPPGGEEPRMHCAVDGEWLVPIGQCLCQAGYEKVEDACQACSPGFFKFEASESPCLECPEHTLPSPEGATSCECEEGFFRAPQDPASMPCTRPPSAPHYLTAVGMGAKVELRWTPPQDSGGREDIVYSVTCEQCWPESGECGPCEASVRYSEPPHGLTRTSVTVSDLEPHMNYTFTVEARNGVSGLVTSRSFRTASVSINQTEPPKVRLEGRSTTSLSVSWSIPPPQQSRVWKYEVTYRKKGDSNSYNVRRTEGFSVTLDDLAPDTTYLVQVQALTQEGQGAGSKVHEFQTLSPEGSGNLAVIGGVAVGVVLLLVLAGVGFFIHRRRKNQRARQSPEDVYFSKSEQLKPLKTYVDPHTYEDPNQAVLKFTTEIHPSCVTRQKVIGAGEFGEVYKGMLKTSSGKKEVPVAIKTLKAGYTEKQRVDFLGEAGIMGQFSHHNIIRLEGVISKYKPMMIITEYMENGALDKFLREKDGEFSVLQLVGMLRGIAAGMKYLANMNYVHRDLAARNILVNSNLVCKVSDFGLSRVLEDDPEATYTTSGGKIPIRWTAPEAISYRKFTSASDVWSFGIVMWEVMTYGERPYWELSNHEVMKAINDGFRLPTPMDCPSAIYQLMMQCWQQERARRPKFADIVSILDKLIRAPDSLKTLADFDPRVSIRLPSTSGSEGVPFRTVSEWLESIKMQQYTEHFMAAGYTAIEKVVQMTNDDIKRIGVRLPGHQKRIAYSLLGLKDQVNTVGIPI

By residual activity is commonly meant the signal under treatment as a percentage of the control signal. With `COc1cc2ncnc(Nc3cccc(Cl)c3)c2cc1OC`, the residual activity is 48% in [1]; -5% in experiment [2]; -3% in experiment [3]; 42% in [4]; 7% in experiment [5]; 89% in experiment [6]. For the same compound, the residual activity in experiment [7] worked out at 37%.
`c1ccc(-c2cnc(Nc3ccc(OCCN4CCCC4)cc3)s2)cc1`: the residual activity was found to be 4% in experiment [1]; 62% in [8]; 77% in experiment [4]; 60% in experiment [5]; 104% in [9].
`O=C1Cc2c([nH]c3ccc(Br)cc23)-c2ccccc2N1`: the residual activity worked out at 39% in [1]; 92% in [10]; 45% in [8]; 91% in experiment [4]; 78% in experiment [5]; 83% in [9].
As to `O=C(Nc1nc2ccccc2n1CCN1CCOCC1)c1cccc([N+](=O)[O-])c1`, the residual activity in [1] is 53%; in experiment [10] it was 102%; in experiment [8], 88%; in experiment [4] it was 80%; in experiment [5], 123%; in experiment [9], 104%.
For `N#C/C(=C1/Nc2ccccc2S1)c1ccnc(NCCc2cccnc2)n1`, the residual activity in experiment [1] was 37%; in experiment [10], 19%; in [8], 2%.
With `Nc1n[nH]c2nc3ccccc3nc12`, the residual activity worked out at 50% in experiment [1]; 92% in [10]; 41% in [8]; 87% in experiment [4]; 83% in experiment [5]; 98% in experiment [9].
On to `O=C(O)/C=C/c1cc(Br)c(Br)c(Br)c1Br`, for which the residual activity in experiment [1] stood at 39%; in experiment [10], 92%; in experiment [8], 38%; in [4], 104%; in experiment [5], 91%; in experiment [9], 101%.
Regarding `O=c1cc(N2CCOCC2)oc2c1ccc1ccccc12`, the residual activity in experiment [1] came to 71%; in experiment [10] it was 97%; in experiment [8] it was 65%; in experiment [4], 91%; in experiment [5], 87%; in experiment [7], 95%. For the same compound, in experiment [9], the residual activity was found to be 92%.
For the compound `NC(=O)c1cccc(-c2cc(Nc3ccc(OC(F)(F)F)cc3)ncn2)c1`, the residual activity in experiment [1] turned out to be 145%; in [8], 91%; in experiment [5], 96%.
As for `CC(C)(C)n1nc(Cc2cccc3ccccc23)c2c(N)ncnc21`, the residual activity in experiment [1] is 103%; in experiment [10], 109%; in experiment [8] it was 99%; in experiment [4], 7%; in [5] it was -1%; in experiment [6], 33%. Moreover, the residual activity worked out at 1% in [7] and 63% in [9].
`Cn1c2ccccc2c2c3c(c4c5ccccc5n(CCC#N)c4c21)CNC3=O`: the residual activity is 36% in experiment [1], 76% in experiment [10] and 66% in experiment [8].
Consider `O=C1C(Cl)=C(N2C(=O)CCC2=O)C(=O)c2ccccc21`, for which the residual activity in experiment [1] was 82%; in [10] it was 100%; in experiment [8] it was 92%; in [5], 84%; in experiment [6], 93%; in [9] it was 85%.
Take `Nc1ncnc2[nH]nc(Nc3ccc(F)cc3)c12`: the residual activity was determined as 16% in experiment [1]; 79% in experiment [10]; 30% in experiment [8]; 43% in experiment [4]; 50% in experiment [7].
As to `CCN(CC)CCNC(=O)c1c(C)[nH]c(/C=C2\C(=O)Nc3ccc(Cl)cc32)c1C`, the residual activity amounted to 2% in experiment [1]; 78% in [10]; 37% in experiment [8]; 82% in experiment [4]; 37% in experiment [5]; 73% in [7].
With `Nc1ncnc2c1cnn2-c1ccccc1`, the residual activity came to 68% in experiment [1]; 85% in experiment [10]; 44% in experiment [8]; 85% in experiment [4]; 88% in experiment [5]; 100% in [9].
Consider `O=c1c(-c2ccc(F)cc2)c(-c2ccncc2)[nH]n1-c1ccc(Cl)cc1`, for which the residual activity in experiment [3] is 6%.
Same read-out and setting: the value for `COc1ccc(COc2ccc(Cc3cnc(N)nc3N)cc2OC)cc1` was 114%.

Source of the values: ChEMBL document CHEMBL2218924, “A broad activity screen in support of a chemogenomic map for kinase signalling research and drug discovery” (Biochem J, 2013).
